From publication PMC7862700, “An all-to-all approach to the identification of sequence-specific readers for epigenetic DNA modifications on cytosine”

Key:
Assay in all cases: DAPPL (digital affinity profiling via proximity ligation, sequencing); 10 mM Tris-HCl pH 7.5, 50 mM NaCl, 1 mM DTT, 4% glycerol, room temperature, 30 min; GST-TFs on glutathione beads, 16-mer random dsDNA library, 0.1% formaldehyde crosslink after washing; high values mean tight binding
FEV = molecular target: T1, FEV (Homo sapiens, UniProt Q99581 1-238); settings: protein: recombinant; tags: N-terminal GST; dsDNA, one strand shown
T1 sequence: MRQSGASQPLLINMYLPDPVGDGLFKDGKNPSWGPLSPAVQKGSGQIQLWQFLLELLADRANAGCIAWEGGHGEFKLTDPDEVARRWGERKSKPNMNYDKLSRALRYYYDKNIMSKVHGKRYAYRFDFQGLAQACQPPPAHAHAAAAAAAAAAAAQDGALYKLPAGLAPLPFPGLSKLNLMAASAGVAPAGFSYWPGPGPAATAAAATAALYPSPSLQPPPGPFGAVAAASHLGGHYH
Summary of the method: (§1)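 The binding signal reported is, for every hexamer, its read frequency for a factor over its read frequency for the tag-only sample. Reads came from pools of yeast-expressed, GST-fused human transcription factors on glutathione beads, barcoded with DNA and mixed with that sample, which were incubated with 200 nmole of a random double-stranded 16-mer DNA library in Tris/NaCl/DTT/glycerol buffer at room temperature for 30 min. After washing, the pools were crosslinked with 0.1% formaldehyde, proximity-ligated with BsaI/T4 ligase for 1 h at 37 °C, PCR-amplified and sequenced on an Illumina NextSeq500.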

ETV5 = ETV5 (Homo sapiens, UniProt P41161 1-510); settings: protein: recombinant; tags: N-terminal GST; dsDNA, one strand shown
Summary of the method: as §1

HSF1 = HSF1 (Homo sapiens, UniProt Q00613 1-529); settings: protein: recombinant; tags: N-terminal GST; chain copies: 3; dsDNA, one strand shown
Summary of the method: as §1

SPIC = molecular target: T2, SPIC (Homo sapiens, UniProt Q8N5J4 1-248); settings: protein: recombinant; tags: N-terminal GST; dsDNA, one strand shown
T2 sequence: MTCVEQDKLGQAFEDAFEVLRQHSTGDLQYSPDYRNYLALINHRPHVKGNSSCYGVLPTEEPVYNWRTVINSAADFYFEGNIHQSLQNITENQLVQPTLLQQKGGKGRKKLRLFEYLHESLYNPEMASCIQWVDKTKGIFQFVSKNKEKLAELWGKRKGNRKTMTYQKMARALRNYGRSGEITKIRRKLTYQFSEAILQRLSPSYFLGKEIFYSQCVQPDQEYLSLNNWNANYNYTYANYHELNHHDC
Summary of the method: as §1

ELF4 = ELF4 (Homo sapiens, UniProt Q99607 1-663); settings: protein: recombinant; tags: N-terminal GST; dsDNA, one strand shown
Summary of the method: as §1

ELK4 = molecular target: T3, ELK4 (Homo sapiens, UniProt P28324-2 1-405); settings: protein: recombinant; tags: N-terminal GST; dsDNA, one strand shown
T3 sequence: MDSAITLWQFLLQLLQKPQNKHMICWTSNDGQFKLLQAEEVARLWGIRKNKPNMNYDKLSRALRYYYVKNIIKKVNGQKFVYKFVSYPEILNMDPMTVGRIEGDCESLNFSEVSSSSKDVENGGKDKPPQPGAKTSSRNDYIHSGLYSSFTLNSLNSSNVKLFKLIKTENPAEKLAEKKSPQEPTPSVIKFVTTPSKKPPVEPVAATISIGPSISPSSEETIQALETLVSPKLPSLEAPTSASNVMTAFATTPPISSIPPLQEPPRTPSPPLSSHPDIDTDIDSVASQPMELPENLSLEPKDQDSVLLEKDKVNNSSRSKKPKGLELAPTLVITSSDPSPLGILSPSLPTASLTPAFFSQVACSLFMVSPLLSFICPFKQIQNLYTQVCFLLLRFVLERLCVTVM
Summary of the method: as §1

ETV2 = molecular target: T4, ETV2 (Homo sapiens, UniProt O00321 1-342); settings: protein: recombinant; tags: N-terminal GST; dsDNA, one strand shown
T4 sequence: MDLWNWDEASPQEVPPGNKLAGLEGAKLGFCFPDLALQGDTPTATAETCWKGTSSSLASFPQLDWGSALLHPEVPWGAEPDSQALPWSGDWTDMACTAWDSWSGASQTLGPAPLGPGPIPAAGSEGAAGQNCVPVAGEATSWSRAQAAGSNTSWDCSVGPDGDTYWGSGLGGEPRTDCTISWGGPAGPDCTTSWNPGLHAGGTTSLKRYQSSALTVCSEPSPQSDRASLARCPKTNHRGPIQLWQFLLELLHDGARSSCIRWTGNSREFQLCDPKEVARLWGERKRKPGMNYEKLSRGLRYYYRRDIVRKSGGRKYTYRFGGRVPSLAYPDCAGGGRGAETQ
Summary of the method: as §1

ELF3 = molecular target: T5, ELF3 (Homo sapiens, UniProt P78545 1-371); settings: protein: recombinant; tags: N-terminal GST; dsDNA, one strand shown
T5 sequence: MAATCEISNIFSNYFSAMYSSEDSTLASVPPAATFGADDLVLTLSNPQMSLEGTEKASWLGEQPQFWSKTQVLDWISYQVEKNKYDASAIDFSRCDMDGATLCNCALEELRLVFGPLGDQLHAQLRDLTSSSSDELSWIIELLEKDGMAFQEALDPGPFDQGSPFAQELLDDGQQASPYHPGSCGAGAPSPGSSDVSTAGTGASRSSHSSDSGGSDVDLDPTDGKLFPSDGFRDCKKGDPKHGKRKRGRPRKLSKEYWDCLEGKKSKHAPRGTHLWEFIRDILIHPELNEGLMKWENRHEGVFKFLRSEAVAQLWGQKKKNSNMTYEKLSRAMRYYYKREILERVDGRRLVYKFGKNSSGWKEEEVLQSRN
Summary of the method: as §1

ETV1 = ETV1 (Homo sapiens, UniProt P50549 1-477); settings: protein: recombinant; tags: N-terminal GST; dsDNA, one strand shown
Summary of the method: as §1

Chain of ETV5 (P41161 whole entry): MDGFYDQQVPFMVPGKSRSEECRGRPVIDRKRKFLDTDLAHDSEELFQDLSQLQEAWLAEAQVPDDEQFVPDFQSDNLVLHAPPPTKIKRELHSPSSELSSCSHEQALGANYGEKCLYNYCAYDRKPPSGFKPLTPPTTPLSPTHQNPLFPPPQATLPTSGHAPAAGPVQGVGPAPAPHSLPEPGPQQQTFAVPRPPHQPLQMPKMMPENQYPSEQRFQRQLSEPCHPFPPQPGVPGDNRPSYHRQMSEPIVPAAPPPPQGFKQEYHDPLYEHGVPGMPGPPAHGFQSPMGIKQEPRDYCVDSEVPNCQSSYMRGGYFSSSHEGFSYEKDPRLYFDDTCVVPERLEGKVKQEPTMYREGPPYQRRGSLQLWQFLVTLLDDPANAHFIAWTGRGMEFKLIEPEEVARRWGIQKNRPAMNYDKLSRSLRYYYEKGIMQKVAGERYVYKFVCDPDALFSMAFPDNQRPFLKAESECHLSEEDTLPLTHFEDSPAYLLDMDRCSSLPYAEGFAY
Chain of ETV1 (P50549 whole entry): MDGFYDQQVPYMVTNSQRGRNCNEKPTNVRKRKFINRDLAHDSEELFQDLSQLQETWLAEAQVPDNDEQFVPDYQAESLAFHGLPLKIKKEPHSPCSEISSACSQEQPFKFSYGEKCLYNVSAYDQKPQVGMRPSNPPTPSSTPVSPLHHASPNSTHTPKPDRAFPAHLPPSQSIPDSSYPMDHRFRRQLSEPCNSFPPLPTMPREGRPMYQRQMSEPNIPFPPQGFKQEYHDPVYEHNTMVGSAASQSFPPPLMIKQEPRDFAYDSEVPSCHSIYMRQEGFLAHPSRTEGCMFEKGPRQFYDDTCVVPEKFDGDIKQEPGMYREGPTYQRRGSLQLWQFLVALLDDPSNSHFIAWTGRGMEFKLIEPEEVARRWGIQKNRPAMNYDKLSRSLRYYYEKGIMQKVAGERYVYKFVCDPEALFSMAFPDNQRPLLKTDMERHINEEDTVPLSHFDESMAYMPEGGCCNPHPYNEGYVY
Chain of HSF1 (Q00613 whole entry): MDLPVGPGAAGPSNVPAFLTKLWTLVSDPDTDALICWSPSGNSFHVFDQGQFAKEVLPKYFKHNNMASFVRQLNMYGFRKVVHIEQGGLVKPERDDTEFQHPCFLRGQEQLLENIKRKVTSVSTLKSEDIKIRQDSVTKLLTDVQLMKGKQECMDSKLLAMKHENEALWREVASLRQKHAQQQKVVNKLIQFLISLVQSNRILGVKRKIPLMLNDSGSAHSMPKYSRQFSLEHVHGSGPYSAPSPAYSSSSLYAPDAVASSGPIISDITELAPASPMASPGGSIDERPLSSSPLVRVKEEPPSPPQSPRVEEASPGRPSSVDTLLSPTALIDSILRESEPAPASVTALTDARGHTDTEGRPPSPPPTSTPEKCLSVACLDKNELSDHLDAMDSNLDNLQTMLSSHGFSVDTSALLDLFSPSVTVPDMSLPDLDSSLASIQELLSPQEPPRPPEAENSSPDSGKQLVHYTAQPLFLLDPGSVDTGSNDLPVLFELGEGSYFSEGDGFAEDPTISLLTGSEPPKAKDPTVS
Chain of ELF4 (Q99607 whole entry): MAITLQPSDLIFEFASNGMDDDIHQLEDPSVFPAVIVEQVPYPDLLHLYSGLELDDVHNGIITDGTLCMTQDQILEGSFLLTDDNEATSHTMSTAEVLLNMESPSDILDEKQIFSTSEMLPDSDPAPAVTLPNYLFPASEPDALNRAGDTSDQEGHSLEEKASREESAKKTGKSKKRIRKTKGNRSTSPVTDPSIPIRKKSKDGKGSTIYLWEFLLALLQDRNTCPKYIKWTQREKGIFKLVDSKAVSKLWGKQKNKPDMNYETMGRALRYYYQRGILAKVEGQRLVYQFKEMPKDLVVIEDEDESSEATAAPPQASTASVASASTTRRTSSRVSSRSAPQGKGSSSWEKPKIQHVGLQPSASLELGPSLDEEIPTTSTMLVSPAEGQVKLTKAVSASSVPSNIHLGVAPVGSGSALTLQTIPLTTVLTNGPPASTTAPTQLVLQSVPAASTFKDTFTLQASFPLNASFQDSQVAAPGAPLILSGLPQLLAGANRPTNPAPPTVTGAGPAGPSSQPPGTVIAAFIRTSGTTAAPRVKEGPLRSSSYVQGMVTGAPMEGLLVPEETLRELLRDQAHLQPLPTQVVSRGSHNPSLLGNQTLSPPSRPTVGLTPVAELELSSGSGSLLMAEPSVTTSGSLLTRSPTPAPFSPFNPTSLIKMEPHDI

**Q.** With ACGGAA as the sequence, how does the binding signal (FEV) read?
**A.** Its binding signal is 1.83 fold enrichment (6-mer frequency, TF over GST control).

**Q.** What about the binding signal (ETV5) of the same sequence?
**A.** The binding signal was 1.94 fold enrichment (6-mer frequency, TF over GST control).

**Q.** And the binding signal (HSF1)?
**A.** The binding signal was 1.01 fold enrichment (6-mer frequency, TF over GST control).

**Q.** What about the binding signal (SPIC) of the same sequence?
**A.** The binding signal was 1.69 fold enrichment (6-mer frequency, TF over GST control).

**Q.** What about the binding signal (ELF4) of the same sequence?
**A.** The binding signal was 1.61 fold enrichment (6-mer frequency, TF over GST control).

**Q.** What about the binding signal (ELK4) of the same sequence?
**A.** The binding signal was 1.5 fold enrichment (6-mer frequency, TF over GST control).

**Q.** And the binding signal (ETV2)?
**A.** Its binding signal is 1.75 fold enrichment (6-mer frequency, TF over GST control).

**Q.** What about the binding signal (ELF3) of the same sequence?
**A.** The binding signal was 1.89 fold enrichment (6-mer frequency, TF over GST control).

**Q.** And the binding signal (ETV1)?
**A.** Its binding signal is 1.85 fold enrichment (6-mer frequency, TF over GST control).
